Substitutions are numbered along the chain they refer to.
Key:
Assay in all cases: PBM; 200 nM protein, PBS
Conditions in all cases: dsDNA, one strand shown
HOXB4 [1] = target: HOXB4 (Homo sapiens, UniProt P17483 148-234)
HOXB4 [2] = target: HOXB4 (Homo sapiens, UniProt P17483 148-234, V174I)
VENTX [3] = target: T1, VENTX (Homo sapiens, UniProt O95231 78-163, R121Q)
T1 sequence: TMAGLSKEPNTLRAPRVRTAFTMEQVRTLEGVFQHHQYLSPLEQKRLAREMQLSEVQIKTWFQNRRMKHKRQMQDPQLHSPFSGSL

HOXA4 [4] = target: HOXA4 (Homo sapiens, UniProt Q00056 201-287, W262R)
Chain of HOXA4 (Homo sapiens, UniProt Q00056 201-287, W262R) (Q00056 201-287 W262R): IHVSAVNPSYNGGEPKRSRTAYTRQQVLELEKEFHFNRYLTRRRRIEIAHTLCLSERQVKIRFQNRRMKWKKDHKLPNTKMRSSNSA

VENTX [5] = target: T2, VENTX (Homo sapiens, UniProt O95231 78-163, Y115F)
T2 sequence: T1 sequence with Y38F, Q44R

HOXA2 [6] = target: HOXA2 (Homo sapiens, UniProt O43364 129-215, R185T)
Chain of HOXA2 (Homo sapiens, UniProt O43364 129-215, R185T) (O43364 129-215 R185T): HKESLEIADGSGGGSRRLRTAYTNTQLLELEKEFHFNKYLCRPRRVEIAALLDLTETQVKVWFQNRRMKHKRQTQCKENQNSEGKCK

HOXA4 [7] = target: HOXA4 (Homo sapiens, UniProt Q00056 201-287, R217L)
Chain of HOXA4 (Homo sapiens, UniProt Q00056 201-287, R217L) (Q00056 201-287 R217L): as the sequence (Q00056 201-287 W262R) above, with R17L, R62W counted along it

HOXA2 [8] = target: HOXA2 (Homo sapiens, UniProt O43364 129-215, R185K)
Chain of HOXA2 (Homo sapiens, UniProt O43364 129-215, R185K) (O43364 129-215 R185K): as the sequence (O43364 129-215 R185T) above, with T57K counted along it

HOXA4 [9] = target: HOXA4 (Homo sapiens, UniProt Q00056 201-287)
Chain of HOXA4 (Homo sapiens, UniProt Q00056 201-287) (Q00056 201-287): as the sequence (Q00056 201-287 W262R) above, with R62W counted along it

VAX1 [10] = target: VAX1 (Homo sapiens, UniProt Q5SQQ9 86-172)
Chain of VAX1 (Homo sapiens, UniProt Q5SQQ9 86-172) (Q5SQQ9 86-172): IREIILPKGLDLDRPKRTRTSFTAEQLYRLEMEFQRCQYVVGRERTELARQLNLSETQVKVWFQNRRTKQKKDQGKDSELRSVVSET

VAX1 [11] = target: VAX1 (Homo sapiens, UniProt Q5SQQ9 86-172, T142I)
Chain of VAX1 (Homo sapiens, UniProt Q5SQQ9 86-172, T142I) (Q5SQQ9 86-172 T142I): as the sequence (Q5SQQ9 86-172) above, with T57I counted along it

HOXA2 [12] = target: HOXA2 (Homo sapiens, UniProt O43364 129-215, Y150S)
Chain of HOXA2 (Homo sapiens, UniProt O43364 129-215, Y150S) (O43364 129-215 Y150S): as the sequence (O43364 129-215 R185T) above, with Y22S, T57R counted along it

HOXA4 [13] = target: HOXA4 (Homo sapiens, UniProt Q00056 201-287, W262F)
Chain of HOXA4 (Homo sapiens, UniProt Q00056 201-287, W262F) (Q00056 201-287 W262F): as the sequence (Q00056 201-287 W262R) above, with R62F counted along it

HOXA2 [14] = target: HOXA2 (Homo sapiens, UniProt O43364 129-215)
Chain of HOXA2 (Homo sapiens, UniProt O43364 129-215) (O43364 129-215): as the sequence (O43364 129-215 R185T) above, with T57R counted along it

VAX1 [15] = target: VAX1 (Homo sapiens, UniProt Q5SQQ9 86-172, K157R)
Chain of VAX1 (Homo sapiens, UniProt Q5SQQ9 86-172, K157R) (Q5SQQ9 86-172 K157R): as the sequence (Q5SQQ9 86-172) above, with K72R counted along it

Chain of HOXB4 (Homo sapiens, UniProt P17483 148-234) (P17483 148-234): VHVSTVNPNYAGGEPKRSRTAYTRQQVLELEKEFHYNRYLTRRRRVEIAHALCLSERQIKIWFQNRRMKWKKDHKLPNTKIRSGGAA
Chain of HOXB4 (Homo sapiens, UniProt P17483 148-234, V174I) (P17483 148-234 V174I): as the sequence (P17483 148-234) above, with V27I counted along it

Sequence | binding signal (HOXB4 [1]) | binding signal (HOXB4 [2]) | binding signal (VENTX [3]) | binding signal (HOXA4 [4]) | binding signal (VENTX [5]) | binding signal (HOXA2 [6]) | binding signal (HOXA4 [7]) | binding signal (HOXA2 [8]) | binding signal (HOXA4 [9]) | binding signal (VAX1 [10]) | binding signal (VAX1 [11]) | binding signal (HOXA2 [12]) | binding signal (HOXA4 [13]) | binding signal (HOXA2 [14]) | binding signal (VAX1 [15])
GGCCCCCC | 7.99 upbm affinity estimate (log intensity, higher = more binding, comparable within an allelic series) | 7.93 upbm affinity estimate (log intensity, higher = more binding, comparable within an allelic series) | – | – | – | – | – | – | – | – | – | – | – | – | –
CTAATGAG | 13 upbm affinity estimate (log intensity, higher = more binding, comparable within an allelic series) | 13.6 upbm affinity estimate (log intensity, higher = more binding, comparable within an allelic series) | 11.9 upbm affinity estimate (log intensity, higher = more binding, comparable within an allelic series) | 10.5 upbm affinity estimate (log intensity, higher = more binding, comparable within an allelic series) | 12 upbm affinity estimate (log intensity, higher = more binding, comparable within an allelic series) | 13.3 upbm affinity estimate (log intensity, higher = more binding, comparable within an allelic series) | 11.8 upbm affinity estimate (log intensity, higher = more binding, comparable within an allelic series) | 13.6 upbm affinity estimate (log intensity, higher = more binding, comparable within an allelic series) | 13.8 upbm affinity estimate (log intensity, higher = more binding, comparable within an allelic series) | 13.6 upbm affinity estimate (log intensity, higher = more binding, comparable within an allelic series) | 13.3 upbm affinity estimate (log intensity, higher = more binding, comparable within an allelic series) | 10.6 upbm affinity estimate (log intensity, higher = more binding, comparable within an allelic series) | 11.6 upbm affinity estimate (log intensity, higher = more binding, comparable within an allelic series) | 12.8 upbm affinity estimate (log intensity, higher = more binding, comparable within an allelic series) | 13.4 upbm affinity estimate (log intensity, higher = more binding, comparable within an allelic series)
GCCGCTCC | 7.92 upbm affinity estimate (log intensity, higher = more binding, comparable within an allelic series) | 7.92 upbm affinity estimate (log intensity, higher = more binding, comparable within an allelic series) | – | – | – | – | – | – | – | – | – | – | – | – | –
GCGCAGCC | 7.53 upbm affinity estimate (log intensity, higher = more binding, comparable within an allelic series) | 7.57 upbm affinity estimate (log intensity, higher = more binding, comparable within an allelic series) | – | – | – | – | – | – | – | – | – | – | – | – | –
ATCATTAA | 13.5 upbm affinity estimate (log intensity, higher = more binding, comparable within an allelic series) | 14.2 upbm affinity estimate (log intensity, higher = more binding, comparable within an allelic series) | 11.7 upbm affinity estimate (log intensity, higher = more binding, comparable within an allelic series) | 10.9 upbm affinity estimate (log intensity, higher = more binding, comparable within an allelic series) | 11.7 upbm affinity estimate (log intensity, higher = more binding, comparable within an allelic series) | 13 upbm affinity estimate (log intensity, higher = more binding, comparable within an allelic series) | 12.9 upbm affinity estimate (log intensity, higher = more binding, comparable within an allelic series) | 13.5 upbm affinity estimate (log intensity, higher = more binding, comparable within an allelic series) | 14.2 upbm affinity estimate (log intensity, higher = more binding, comparable within an allelic series) | 13.2 upbm affinity estimate (log intensity, higher = more binding, comparable within an allelic series) | 13.2 upbm affinity estimate (log intensity, higher = more binding, comparable within an allelic series) | 10.9 upbm affinity estimate (log intensity, higher = more binding, comparable within an allelic series) | 12.5 upbm affinity estimate (log intensity, higher = more binding, comparable within an allelic series) | 12.7 upbm affinity estimate (log intensity, higher = more binding, comparable within an allelic series) | 13 upbm affinity estimate (log intensity, higher = more binding, comparable within an allelic series)
CCCCCTCG | 7.86 upbm affinity estimate (log intensity, higher = more binding, comparable within an allelic series) | 7.85 upbm affinity estimate (log intensity, higher = more binding, comparable within an allelic series) | – | – | – | 7.09 upbm affinity estimate (log intensity, higher = more binding, comparable within an allelic series) | – | 10.2 upbm affinity estimate (log intensity, higher = more binding, comparable within an allelic series) | – | – | – | 10.3 upbm affinity estimate (log intensity, higher = more binding, comparable within an allelic series) | – | 7.14 upbm affinity estimate (log intensity, higher = more binding, comparable within an allelic series) | –
CGTGCCTC | 7.37 upbm affinity estimate (log intensity, higher = more binding, comparable within an allelic series) | 7.39 upbm affinity estimate (log intensity, higher = more binding, comparable within an allelic series) | – | – | – | – | – | – | – | – | – | – | – | – | –
TCATTAAA | 13.1 upbm affinity estimate (log intensity, higher = more binding, comparable within an allelic series) | 13.8 upbm affinity estimate (log intensity, higher = more binding, comparable within an allelic series) | – | 10.8 upbm affinity estimate (log intensity, higher = more binding, comparable within an allelic series) | – | 12.5 upbm affinity estimate (log intensity, higher = more binding, comparable within an allelic series) | 12.5 upbm affinity estimate (log intensity, higher = more binding, comparable within an allelic series) | 13.1 upbm affinity estimate (log intensity, higher = more binding, comparable within an allelic series) | 13.9 upbm affinity estimate (log intensity, higher = more binding, comparable within an allelic series) | 13 upbm affinity estimate (log intensity, higher = more binding, comparable within an allelic series) | 13 upbm affinity estimate (log intensity, higher = more binding, comparable within an allelic series) | 10.9 upbm affinity estimate (log intensity, higher = more binding, comparable within an allelic series) | 11.9 upbm affinity estimate (log intensity, higher = more binding, comparable within an allelic series) | 12.3 upbm affinity estimate (log intensity, higher = more binding, comparable within an allelic series) | 12.9 upbm affinity estimate (log intensity, higher = more binding, comparable within an allelic series)
GTCATTAA | 13.3 upbm affinity estimate (log intensity, higher = more binding, comparable within an allelic series) | 13.9 upbm affinity estimate (log intensity, higher = more binding, comparable within an allelic series) | 12.1 upbm affinity estimate (log intensity, higher = more binding, comparable within an allelic series) | 10.9 upbm affinity estimate (log intensity, higher = more binding, comparable within an allelic series) | 12.1 upbm affinity estimate (log intensity, higher = more binding, comparable within an allelic series) | 13.2 upbm affinity estimate (log intensity, higher = more binding, comparable within an allelic series) | 12.9 upbm affinity estimate (log intensity, higher = more binding, comparable within an allelic series) | 13.8 upbm affinity estimate (log intensity, higher = more binding, comparable within an allelic series) | 14.1 upbm affinity estimate (log intensity, higher = more binding, comparable within an allelic series) | 13.4 upbm affinity estimate (log intensity, higher = more binding, comparable within an allelic series) | 13.4 upbm affinity estimate (log intensity, higher = more binding, comparable within an allelic series) | 11 upbm affinity estimate (log intensity, higher = more binding, comparable within an allelic series) | 12.6 upbm affinity estimate (log intensity, higher = more binding, comparable within an allelic series) | 12.9 upbm affinity estimate (log intensity, higher = more binding, comparable within an allelic series) | 13.3 upbm affinity estimate (log intensity, higher = more binding, comparable within an allelic series)
ATCGATTA | 13.1 upbm affinity estimate (log intensity, higher = more binding, comparable within an allelic series) | 13.8 upbm affinity estimate (log intensity, higher = more binding, comparable within an allelic series) | 11.7 upbm affinity estimate (log intensity, higher = more binding, comparable within an allelic series) | – | 11.3 upbm affinity estimate (log intensity, higher = more binding, comparable within an allelic series) | 12.6 upbm affinity estimate (log intensity, higher = more binding, comparable within an allelic series) | 12 upbm affinity estimate (log intensity, higher = more binding, comparable within an allelic series) | 13.1 upbm affinity estimate (log intensity, higher = more binding, comparable within an allelic series) | – | – | – | – | 11 upbm affinity estimate (log intensity, higher = more binding, comparable within an allelic series) | – | –
ACTAATGA | 13.4 upbm affinity estimate (log intensity, higher = more binding, comparable within an allelic series) | 14 upbm affinity estimate (log intensity, higher = more binding, comparable within an allelic series) | 12.1 upbm affinity estimate (log intensity, higher = more binding, comparable within an allelic series) | 10.8 upbm affinity estimate (log intensity, higher = more binding, comparable within an allelic series) | 12 upbm affinity estimate (log intensity, higher = more binding, comparable within an allelic series) | 13.3 upbm affinity estimate (log intensity, higher = more binding, comparable within an allelic series) | 12.2 upbm affinity estimate (log intensity, higher = more binding, comparable within an allelic series) | 13.6 upbm affinity estimate (log intensity, higher = more binding, comparable within an allelic series) | 14.1 upbm affinity estimate (log intensity, higher = more binding, comparable within an allelic series) | 13.5 upbm affinity estimate (log intensity, higher = more binding, comparable within an allelic series) | 13.3 upbm affinity estimate (log intensity, higher = more binding, comparable within an allelic series) | 10.9 upbm affinity estimate (log intensity, higher = more binding, comparable within an allelic series) | 12.3 upbm affinity estimate (log intensity, higher = more binding, comparable within an allelic series) | 12.9 upbm affinity estimate (log intensity, higher = more binding, comparable within an allelic series) | 13.3 upbm affinity estimate (log intensity, higher = more binding, comparable within an allelic series)

Reference: article PMC11006913
